# In PubChem BioAssay AID1159580 (chemical genetic matrix, 2015):
# The whole screen tested about 5,500 compounds, of which about 2,000 (36%) were called active. Roughly 18% stayed inconclusive and do not appear here. The list shows a part of the results. Values without a mark were called inactive. Rule as the data show it: active = normalized growth mostly below about 0.91 (no sharp cut-off); inconclusive = no clear call, values can overlap the other calls; inactive = mostly above about 0.92.
# Test: chemical genetic growth profiling, strain panel (AID 1159580);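 also: tested at 20 µM; growth read once vehicle control cultures reached saturation at 30 °C; 1 = growth at the plate median or of vehicle wells; lower values mean less growth of the strain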
# Conditions: growth OD
smiles,measurement,setting,value
C=CC(C1=CC(=O)C(OC)=CC1=O)c1ccc(OC)cc1 (configuration not stated),normalized growth,"S. cerevisiae deletion strains, locus YJR066W, strain TOR1, stronger effect = lower value",0.94
same,normalized growth,"S. cerevisiae deletion strains, locus YJR075W, strain HOC1, stronger effect = lower value",0.859 (active)
same,normalized growth,"S. cerevisiae deletion strains, locus YKL009W, strain mrt4, stronger effect = lower value",0.944
same,normalized growth,"S. cerevisiae deletion strains, locus YKL068W, stronger effect = lower value",0.976
same,normalized growth,"S. cerevisiae deletion strains, locus YKL085W, strain MDH1 (second series), stronger effect = lower value",0.966
same,normalized growth,"S. cerevisiae deletion strains, locus YKL085W, strain MDH1, stronger effect = lower value",0.966
same,normalized growth,"S. cerevisiae deletion strains, locus YKL160W, strain elf1, stronger effect = lower value",0.741 (active)
same,normalized growth,"S. cerevisiae deletion strains, locus YKL190W, strain CNB1, stronger effect = lower value",0.947
same,normalized growth,"S. cerevisiae deletion strains, locus YKR001C, strain vps1, stronger effect = lower value",0.814 (active)
same,normalized growth,"S. cerevisiae deletion strains, locus YKR026C, strain gcn3, stronger effect = lower value",0.967
same,normalized growth,"S. cerevisiae deletion strains, locus YKR091W, strain srl3, stronger effect = lower value",0.998
same,normalized growth,"S. cerevisiae deletion strains, locus YLL001W, strain dnm1, stronger effect = lower value",0.907
same,normalized growth,"S. cerevisiae deletion strains, locus YLL026W, stronger effect = lower value",0.839 (active)
same,normalized growth,"S. cerevisiae deletion strains, locus YLL041C, strain sdh2, stronger effect = lower value",0.955
same,normalized growth,"S. cerevisiae deletion strains, locus YLR027C, strain aat2, stronger effect = lower value",0.759 (active)
same,normalized growth,"S. cerevisiae deletion strains, locus YLR039C, strain RIC1, stronger effect = lower value",0.819
same,normalized growth,"S. cerevisiae deletion strains, locus YLR058C, strain SHM2, stronger effect = lower value",0.952
same,normalized growth,"S. cerevisiae deletion strains, locus YLR102C, strain apc9, stronger effect = lower value",0.945
same,normalized growth,"S. cerevisiae deletion strains, locus YLR113W, strain HOG1, stronger effect = lower value",0.958
same,normalized growth,"S. cerevisiae deletion strains, locus YLR221C, strain rsa3, stronger effect = lower value",0.701 (active)
same,normalized growth,"S. cerevisiae deletion strains, locus YLR258W, strain gsy2, stronger effect = lower value",0.849 (active)
same,normalized growth,"S. cerevisiae deletion strains, locus YLR262C, strain YPT6 (second series), stronger effect = lower value",0.39 (active)
same,normalized growth,"S. cerevisiae deletion strains, locus YLR262C, strain YPT6, stronger effect = lower value",0.71
same,normalized growth,"S. cerevisiae deletion strains, locus YLR268W, strain sec22, stronger effect = lower value",0.87 (active)
same,normalized growth,"S. cerevisiae deletion strains, locus YLR320W, strain mms22, stronger effect = lower value",0.276 (active)
same,normalized growth,"S. cerevisiae deletion strains, locus YLR330W, strain CHS5, stronger effect = lower value",0.968
same,normalized growth,"S. cerevisiae deletion strains, locus YLR342W, strain FKS1 (second series), stronger effect = lower value",0.674 (active)
same,normalized growth,"S. cerevisiae deletion strains, locus YLR342W, strain FKS1, stronger effect = lower value",0.914
same,normalized growth,"S. cerevisiae deletion strains, locus YLR357W, strain rsc2, stronger effect = lower value",1.07
same,normalized growth,"S. cerevisiae deletion strains, locus YLR370C, strain arc18, stronger effect = lower value",0.864 (active)
same,normalized growth,"S. cerevisiae deletion strains, locus YLR371W, strain rom2, stronger effect = lower value",0.941
same,normalized growth,"S. cerevisiae deletion strains, locus YLR384C, strain iki3, stronger effect = lower value",0.974
same,normalized growth,"S. cerevisiae deletion strains, locus YLR418C, strain cdc73, stronger effect = lower value",0.783 (active)
same,normalized growth,"S. cerevisiae deletion strains, locus YML016C, strain PPZ1, stronger effect = lower value",0.973
same,normalized growth,"S. cerevisiae deletion strains, locus YML032C, strain rad52, stronger effect = lower value",0.855 (active)
same,normalized growth,"S. cerevisiae deletion strains, locus YML120C, strain ndi1, stronger effect = lower value",0.911 (active)
same,normalized growth,"S. cerevisiae deletion strains, locus YML124C, strain tub3, stronger effect = lower value",0.949
same,normalized growth,"S. cerevisiae deletion strains, locus YMR058W, strain fet3, stronger effect = lower value",0.84 (active)
same,normalized growth,"S. cerevisiae deletion strains, locus YMR078C, strain ctf18, stronger effect = lower value",0.914
same,normalized growth,"S. cerevisiae deletion strains, locus YMR125W, strain sto1, stronger effect = lower value",0.779 (active)
same,normalized growth,"S. cerevisiae deletion strains, locus YMR129W, stronger effect = lower value",1
same,normalized growth,"S. cerevisiae deletion strains, locus YMR205C, strain PFK2, stronger effect = lower value",0.715 (active)
same,normalized growth,"S. cerevisiae deletion strains, locus YMR223W, strain ubp8, stronger effect = lower value",0.851 (active)
same,normalized growth,"S. cerevisiae deletion strains, locus YMR263W, strain SAP30, stronger effect = lower value",0.946
same,normalized growth,"S. cerevisiae deletion strains, locus YMR307W, strain GAS1, stronger effect = lower value",0.793
same,normalized growth,"S. cerevisiae deletion strains, locus YNL067W, strain RPL9B, stronger effect = lower value",0.947
same,normalized growth,"S. cerevisiae deletion strains, locus YNL071W, strain lat1, stronger effect = lower value",0.15 (active)
same,normalized growth,"S. cerevisiae deletion strains, locus YNL128W, strain TEP1, stronger effect = lower value",0.942
same,normalized growth,"S. cerevisiae deletion strains, locus YNL153C, strain GIM3, stronger effect = lower value",0.983
same,normalized growth,"S. cerevisiae deletion strains, locus YNL183C, strain NPR1, stronger effect = lower value",0.972
same,normalized growth,"S. cerevisiae deletion strains, locus YNL209W, strain ssb2, stronger effect = lower value",0.939
same,normalized growth,"S. cerevisiae deletion strains, locus YNL233W, strain BNI4, stronger effect = lower value",0.862 (active)
same,normalized growth,"S. cerevisiae deletion strains, locus YNL248C, strain rpa49, stronger effect = lower value",0.727 (active)
same,normalized growth,"S. cerevisiae deletion strains, locus YNL250W, strain rad50, stronger effect = lower value",0.944
same,normalized growth,"S. cerevisiae deletion strains, locus YNL271C, strain bni1, stronger effect = lower value",0.957
same,normalized growth,"S. cerevisiae deletion strains, locus YNL298W, strain CLA4, stronger effect = lower value",0.928
same,normalized growth,"S. cerevisiae deletion strains, locus YNL307C, strain MCK1, stronger effect = lower value",0.412 (active)
same,normalized growth,"S. cerevisiae deletion strains, locus YNL322C, strain KRE1 (second series), stronger effect = lower value",0.996
same,normalized growth,"S. cerevisiae deletion strains, locus YNL322C, strain KRE1, stronger effect = lower value",0.966
same,normalized growth,"S. cerevisiae deletion strains, locus YNR049C, strain mso1, stronger effect = lower value",0.962
same,normalized growth,"S. cerevisiae deletion strains, locus YNR052C, strain pop2, stronger effect = lower value",0.901 (active)
same,normalized growth,"S. cerevisiae deletion strains, locus YOL006C, strain TOP1, stronger effect = lower value",0.669
same,normalized growth,"S. cerevisiae deletion strains, locus YOL012C, strain htz1",0.791
same,normalized growth,"S. cerevisiae deletion strains, locus YOL147C, strain pex11, stronger effect = lower value",0.903 (active)
same,normalized growth,"S. cerevisiae deletion strains, locus YOR001W, strain rrp6, stronger effect = lower value",0.844 (active)
same,normalized growth,"S. cerevisiae deletion strains, locus YOR061W, strain CKA2, stronger effect = lower value",0.962
same,normalized growth,"S. cerevisiae deletion strains, locus YOR069W, strain VPS5, stronger effect = lower value",0.962
same,normalized growth,"S. cerevisiae deletion strains, locus YOR070C, strain gyp1, stronger effect = lower value",0.817 (active)
same,normalized growth,"S. cerevisiae deletion strains, locus YOR080W, strain dia2, stronger effect = lower value",1
same,normalized growth,"S. cerevisiae deletion strains, locus YOR083W, strain WHI5, stronger effect = lower value",0.788 (active)
same,normalized growth,"S. cerevisiae deletion strains, locus YOR106W, strain vam3, stronger effect = lower value",0.642 (active)
same,normalized growth,"S. cerevisiae deletion strains, locus YOR136W, strain idh2, stronger effect = lower value",0.919 (active)
same,normalized growth,"S. cerevisiae deletion strains, locus YOR144C, strain elg1, stronger effect = lower value",0.956
same,normalized growth,"S. cerevisiae deletion strains, locus YOR184W, strain ser1, stronger effect = lower value",0.738 (active)
same,normalized growth,"S. cerevisiae deletion strains, locus YOR231W, strain MKK1, stronger effect = lower value",1.03
same,normalized growth,"S. cerevisiae deletion strains, locus YOR265W, strain rbl2, stronger effect = lower value",0.945
same,normalized growth,"S. cerevisiae deletion strains, locus YOR270C, strain vph1, stronger effect = lower value",0.416 (active)
same,normalized growth,"S. cerevisiae deletion strains, locus YOR290C, strain snf2, stronger effect = lower value",0.851 (active)
same,normalized growth,"S. cerevisiae deletion strains, locus YOR316C, strain cot1, stronger effect = lower value",0.947
same,normalized growth,"S. cerevisiae deletion strains, locus YPL051W, strain arl3, stronger effect = lower value",0.657 (active)
same,normalized growth,"S. cerevisiae deletion strains, locus YPL055C, strain LGE1, stronger effect = lower value",0.869
same,normalized growth,"S. cerevisiae deletion strains, locus YPL078C, strain atp4, stronger effect = lower value",0.802 (active)
same,normalized growth,"S. cerevisiae deletion strains, locus YPL106C, strain sse1, stronger effect = lower value",1.03
same,normalized growth,"S. cerevisiae deletion strains, locus YPL240C, strain hsp82, stronger effect = lower value",0.851 (active)
same,normalized growth,"S. cerevisiae deletion strains, locus YPL241C, strain CIN2, stronger effect = lower value",0.982
same,normalized growth,"S. cerevisiae deletion strains, locus YPL256C, strain CLN2, stronger effect = lower value",1.08
same,normalized growth,"S. cerevisiae deletion strains, locus YPR119W, strain clb2, stronger effect = lower value",0.944
same,normalized growth,"S. cerevisiae deletion strains, locus YPR141C, strain kar3, stronger effect = lower value",0.963
same,normalized growth,"S. cerevisiae deletion strains, locus YPR163C, strain tif3, stronger effect = lower value",0.8 (active)
same,normalized growth,"S. cerevisiae deletion strains, locus YPR167C, strain met16, stronger effect = lower value",0.95
same,normalized growth,"S. cerevisiae deletion strains, strain wtn01, stronger effect = lower value",0.877 (active)
same,normalized growth,"S. cerevisiae strains, strain wild type, stronger effect = lower value",0.886 (active)
